What was measured:
[1] = test system: Botulinum neurotoxin type F light chain protease (Clostridium botulinum); test: Clostridium botulinum type F light chain protease inhibitors, microsphere substrate cleavage, validation (AID 588459); conditions: multiplex microsphere protease substrate cleavage assay, flow cytometry; at 10 µM; stronger effect = higher value
[2] = target: Botulinum neurotoxin type A (Clostridium botulinum) (UniProt P0DPI0); test: BoNT/A light chain protease inhibitors, biochemical, multiplex microsphere flow cytometry, validation set (AID 588460); conditions: at 10 µM, stronger effect = higher value
Botulinum neurotoxin type A (Clostridium botulinum), sequence (P0DPI0 whole entry, looked up): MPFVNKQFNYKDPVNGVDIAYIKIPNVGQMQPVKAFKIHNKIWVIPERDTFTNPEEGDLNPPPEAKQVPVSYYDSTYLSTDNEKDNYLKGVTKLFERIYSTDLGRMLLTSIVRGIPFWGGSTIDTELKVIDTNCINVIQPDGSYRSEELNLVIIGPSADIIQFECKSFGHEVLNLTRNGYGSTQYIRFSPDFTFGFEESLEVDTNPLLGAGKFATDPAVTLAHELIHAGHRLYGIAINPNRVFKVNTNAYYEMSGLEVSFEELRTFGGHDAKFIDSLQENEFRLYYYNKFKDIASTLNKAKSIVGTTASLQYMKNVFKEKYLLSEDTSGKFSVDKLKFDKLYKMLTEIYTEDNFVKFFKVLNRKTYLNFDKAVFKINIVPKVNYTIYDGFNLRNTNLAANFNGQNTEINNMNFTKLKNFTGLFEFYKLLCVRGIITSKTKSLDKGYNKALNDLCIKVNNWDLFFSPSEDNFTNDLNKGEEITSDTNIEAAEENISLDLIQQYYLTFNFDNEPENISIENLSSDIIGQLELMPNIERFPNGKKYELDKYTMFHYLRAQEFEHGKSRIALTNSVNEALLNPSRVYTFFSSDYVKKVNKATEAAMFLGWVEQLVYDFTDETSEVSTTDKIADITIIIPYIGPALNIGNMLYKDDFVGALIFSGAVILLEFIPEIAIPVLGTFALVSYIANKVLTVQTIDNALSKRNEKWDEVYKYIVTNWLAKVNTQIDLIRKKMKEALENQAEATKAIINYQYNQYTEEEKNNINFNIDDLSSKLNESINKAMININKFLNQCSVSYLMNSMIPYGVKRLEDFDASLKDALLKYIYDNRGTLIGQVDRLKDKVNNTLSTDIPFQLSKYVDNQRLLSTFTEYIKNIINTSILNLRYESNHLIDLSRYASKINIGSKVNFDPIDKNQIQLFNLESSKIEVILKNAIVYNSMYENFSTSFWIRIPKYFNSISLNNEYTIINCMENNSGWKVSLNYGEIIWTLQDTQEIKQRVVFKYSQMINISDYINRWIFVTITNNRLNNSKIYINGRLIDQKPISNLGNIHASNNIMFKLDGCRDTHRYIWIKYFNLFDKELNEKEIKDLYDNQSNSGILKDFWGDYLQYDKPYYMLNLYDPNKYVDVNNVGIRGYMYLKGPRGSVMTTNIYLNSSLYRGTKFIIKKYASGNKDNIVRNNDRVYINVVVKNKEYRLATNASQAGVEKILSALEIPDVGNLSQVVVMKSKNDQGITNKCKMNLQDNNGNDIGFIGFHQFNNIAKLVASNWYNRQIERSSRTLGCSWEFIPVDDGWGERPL

[3] = target: Lethal factor (Bacillus anthracis) (UniProt P15917); test: Bacillus anthracis lethal factor inhibition, microsphere flow cytometry protease assay, validation at 10 µM (AID 588461); conditions: multiplex microsphere protease cleavage assay, stronger effect = higher value
Lethal factor (Bacillus anthracis), sequence (P15917 whole entry, looked up): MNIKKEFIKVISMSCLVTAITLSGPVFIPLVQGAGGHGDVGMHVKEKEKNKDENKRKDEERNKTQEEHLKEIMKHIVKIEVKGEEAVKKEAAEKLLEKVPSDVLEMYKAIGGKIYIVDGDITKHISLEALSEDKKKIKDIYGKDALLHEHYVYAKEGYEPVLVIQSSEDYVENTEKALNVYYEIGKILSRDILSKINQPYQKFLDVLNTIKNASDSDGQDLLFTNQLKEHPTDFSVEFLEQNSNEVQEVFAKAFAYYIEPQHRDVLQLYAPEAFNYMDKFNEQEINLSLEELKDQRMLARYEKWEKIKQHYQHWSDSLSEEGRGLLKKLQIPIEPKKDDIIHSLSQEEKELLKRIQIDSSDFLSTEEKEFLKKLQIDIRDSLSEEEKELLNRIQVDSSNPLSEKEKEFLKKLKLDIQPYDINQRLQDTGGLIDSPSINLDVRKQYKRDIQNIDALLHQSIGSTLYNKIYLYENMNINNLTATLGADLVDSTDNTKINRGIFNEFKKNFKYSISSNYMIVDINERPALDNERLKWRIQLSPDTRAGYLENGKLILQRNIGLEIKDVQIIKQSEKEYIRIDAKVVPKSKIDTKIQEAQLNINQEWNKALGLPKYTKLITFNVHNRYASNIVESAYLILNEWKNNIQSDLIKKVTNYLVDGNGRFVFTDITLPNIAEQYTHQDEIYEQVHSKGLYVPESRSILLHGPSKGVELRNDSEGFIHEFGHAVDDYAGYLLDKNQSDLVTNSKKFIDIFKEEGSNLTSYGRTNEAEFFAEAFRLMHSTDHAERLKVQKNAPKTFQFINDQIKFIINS

Measured: inhibition

CC(=O)N(CCC(Cc1ccccc1)c1ccc2c(c1)OCO2)Cc1ccc(Cl)cc1 (stereo not drawn)
inactive: [1] 3.5% | [2] 0.1% | [3] -1%

O=C(O)c1ccccc1OCCOc1ccccc1
inactive: [1] 3.5% | [2] 2.5% | [3] 7.2%

CC(=O)C1=C(Nc2ccc(C)cc2)CC(C)(O)C(C(C)=O)C1c1ccco1 (stereo not drawn)
inactive: [1] 1% | [2] 0% | [3] -2.3%

COc1ccc2c(c1OC)C(C1c3c(cc4c(c3OC)OCO4)CCN1C)OC2=O (stereo not drawn)
inactive: [1] 1.6% | [2] -0.7% | [3] 3.5%

Cc1ccc(C(=O)NCCNC(=O)c2ccccc2)cc1
inactive: [1] 1.3% | [2] 0.3% | [3] -1.4%

N/C(=N\OS(=O)(=O)c1ccc2ccccc2c1)c1cccnc1
inactive: [1] -1.4% | [2] -0.9% | [3] 0.2%

COC1=CC(=O)CC(C)C12Oc1c(Cl)c(OC)cc(OC)c1C2=O (stereo not drawn)
inactive: [1] -0.7% | [2] -0.1% | [3] -1.8%

O=C(NCC1CCCCN1)c1cc(OCC(F)(F)F)ccc1OCC(F)(F)F (stereo not drawn)
inactive: [1] -0.8% | [2] -0.3% | [3] -2%

CNc1nc(N(C)C)nc(N(C)C)n1
inactive: [1] 1.3% | [2] 0.7% | [3] -1.7%

O=Cc1ccc(OC(=O)c2cccnc2)cc1
inactive: [1] 0.2% | [2] -0.7% | [3] -3.8%

C[C@]12CCC(=O)C=C1CC[C@@H]1[C@@H]2[C@@H](O)C[C@@]2(C)[C@H]1CC[C@]2(O)C(=O)COC(=O)CCC(=O)O
inactive: [1] 1.7% | [2] -2.4% | [3] -8%

— PubChem BioAssay
